# High-throughput results: PubChem BioAssay, National Center for Advancing Translational Sciences (NCATS)
# Only some compounds are listed: those with a hit (about 2.8% of all), similar ones and a draw of the others.
# PI5P4Ka inh – inhibitors of human PI5P4K alpha; P48426; PI5P4Kalpha enzyme, ADP-Glo luminescence, 60 min; stronger effect = lower value; max response, %; 1.2% of 330,000 active; active means max response of -50% or lower; inconclusive means between -30% and -50%; inactive means -30% or higher; further: value at the top dose of about 77 µM
# Target sequence (P48426 whole entry, looked up): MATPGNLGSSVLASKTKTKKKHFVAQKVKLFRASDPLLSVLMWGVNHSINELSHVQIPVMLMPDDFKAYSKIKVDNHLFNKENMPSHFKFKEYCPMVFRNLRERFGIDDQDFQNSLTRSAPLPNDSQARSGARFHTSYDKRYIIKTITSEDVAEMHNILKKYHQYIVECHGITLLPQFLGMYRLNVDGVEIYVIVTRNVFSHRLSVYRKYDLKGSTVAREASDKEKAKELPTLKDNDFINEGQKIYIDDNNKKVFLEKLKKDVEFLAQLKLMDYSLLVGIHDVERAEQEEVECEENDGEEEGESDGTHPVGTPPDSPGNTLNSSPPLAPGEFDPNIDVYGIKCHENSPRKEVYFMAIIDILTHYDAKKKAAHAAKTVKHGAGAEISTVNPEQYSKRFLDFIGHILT
#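 Controls without substrate or without enzyme flank wells where PI5P4Kalpha converts substrate using 5 microM ATP (final). Incubation lasts 60 minutes at room temperature; ADP formed is read by ADP-Glo luminescence.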
# POLK inh – blocks human DNA polymerase kappa activity; Q9UBT6; purified Pol kappa, fluorescent DNA synthesis assay, 10 min; Potency, µM (doses to about 107 µM), hits mostly inhibitors; 0.53% of 400,000 active; AID 588579
#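 First, compounds were pin-transferred onto 10 nM Pol kappa. After 15 min at room temperature, substrate was added to 50 nM final. Fluorescence was then measured kinetically at 0 and 10 min.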
# Pol eta inh – DNA polymerase eta (human) inhibition; recombinant Pol eta, fluorescent DNA replication assay; Potency, µM (titrated, usually from 114 µM), most hits filed as inhibitors; 1.2% of 390,000 active
#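 Fluorescent replication assay: 50 nM final substrate added after a 15 min room-temperature compound preincubation with 10 nM enzyme. Signal taken at 0 min and again at 10 min.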
# Pol iota inh – inhibitors of human DNA polymerase iota | Potency, µM (top dose mostly 115 µM), usual class: inhibitors | Pol iota fluorescent replication assay, 10 min | 1% of 390,000 active | Q9UNA4
#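 Pol iota at 10 nM preincubated 15 min with compounds at room temperature; reaction started with fluorescent substrate, 50 nM final. Fluorescence read kinetically at 0 and 10 min; buffer-only wells as negative control.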
# Pol beta inh – inhibitors of human DNA polymerase beta; 1.3% of 340,000 active; P06746; Potency, µM (highest dose often 114 µM), most hits filed as inhibitors; Pol beta primer extension/strand displacement, fluorescence kinetic; AID 485314
#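 10 nM enzyme + cpd, 15 min RT; start with substrate 50 nM final; read 0 min and after 10 min RT. Corrected, normalized data; 4-parameter Hill curve fit.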
# PI4K2A inh – blocks human PI4K2A kinase activity; Q9BTU6; purified PI4K2A, ADP-Glo luminescence, 1 h; stronger effect = lower value; activity change, negative = inhibition, % at 76.9 µM; 0.13% of 420,000 active; in the data active means activity change below about -50%; inconclusive means mostly about -30% to -49%
#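 ADP-Glo luminescence measured ADP generated by PI4K2A enzyme (4 ug/mL before mixing) with 1.2 mM PI substrate (pre-mix) and 300 microM ATP (pre-mix). Tris pH7.5 buffer with MgCl2, Triton X-100; 1 h reaction at ambient temperature.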
# Hits are given with their value; – = inactive; ? = inconclusive; · = no result given; [ ] = another dose, or the depositor's remark. Unless noted, the call rests on the fitted dose curve; in most records, active means well fitted inhibition curve with a large enough effect; inconclusive means small, poorly fitted or top-dose-only effect, or another doubt; inactive means no such curve, though single readings can be large or run the other way.
SMILES,PI5P4Ka inh,POLK inh,Pol eta inh,Pol iota inh,Pol beta inh,PI4K2A inh
CCCc1ccc(OCC(=O)N2CCN(C(=O)COc3ccc(CCC)cc3OC)CC2)c(OC)c1,·,·,·,·,·,–
O=C(O)c1ccccc1C=NNc1ccc([N+](=O)[O-])cn1,–,–,–,–,·,–
CC(=O)Nc1ccc(SC[C@H](Cc2ccccc2)N2CC[C@@H](N)CCC2=O)cc1,·,–,·,–,·,·
COc1cccc(/C=C/c2[nH]c(=O)[nH]c(=O)c2[N+](=O)[O-])c1O,-90,–,50µM,11µM,–,–
CC(=O)Nc1cccc(C(=O)/C=C/c2ccc(N(C)C)cc2)c1,–,?,?,22µM,50µM,–
CC(C)=CCc1cc([C@@H]2CC(=O)c3ccc(O)c(CC=C(C)C)c3O2)ccc1O,-99.5,–,–,–,·,–
Cc1ccc(Cl)c(OCC(O)CNC(C)(C)C)c1 (stereo not drawn),·,·,·,·,·,–
CCc1cccc(NC(=O)CCc2nc3sc4c(c3c(=O)[nH]2)CCCC4)c1,?,?,32µM,18µM,·,–
CCC(Sc1ncnc2sc3c(c12)CCCC3)C(=O)OCC(C)C (stereo not drawn),·,–,–,–,–,–
CN(Cc1ccco1)C(=O)CSc1nn2c(=O)c(C(C)(C)C)nnc2s1,–,–,79µM,?,·,–
COC(=O)[C@@]12C[C@@H](CC(=O)N3CCN(C(=O)c4ccco4)CC3)C(=O)N(Cc3ccccc3)C1=CCC(C)(C)C2,–,·,·,·,·,–
O=C(Nc1ccc(S(=O)(=O)Nc2nccs2)cc1)c1cc(-c2ccccc2)nc2ccccc12,–,–,89µM,–,–,–
Cc1[nH]nc2c1C(c1ccc(F)cc1)C(C#N)=C(N)O2 (stereo not drawn),–,–,–,–,–,–
O=C(CC1c2ccccc2Oc2ccccc21)Nc1ccccc1F,–,–,–,89.1µM,–,–
CCOC(=O)CSc1nc(N)c(C#N)c(-c2ccc(OC)cc2)c1C#N,-64,–,–,–,–,–
CC1=C(c2ccc(C)c(C)c2)S(=O)(=O)N=C1N1CCC(C(=O)NC(C)c2ccccc2)CC1 (stereo not drawn),·,–,·,–,–,–
Cn1ncc(C#N)c1/N=C/N1CCCC1,–,–,–,–,89µM,–
N=c1nc(-c2ccccc2)n(-c2ccccc2)s1,·,–,·,–,·,·
C=C(NNC(C)=O)c1ccc(O)cc1,·,–,·,–,·,·
CCc1ccc(/C=C2/SC(=S)N(CCCC(=O)Nc3ccccc3C(=O)O)C2=O)cc1,–,–,79.4µM,–,–,–
COc1ccc(/C=C2/C(=O)N(c3ccccc3)N=C2C)cc1OC,–,–,–,2.51µM,?,–
O=C(C[n+]1cc(Br)cc2ccccc21)c1ccc(O)c(O)c1,·,2.8µM,·,?,·,·
COc1c(Br)cc(/C=N/n2c(-c3ccccc3)n[nH]c2=S)c(O)c1Br,-55.1,2µM,79.4µM,?,3.55µM,–
COc1cccc2c(N/N=C/c3ccc(O)c(O)c3)cc(C)nc12,–,–,–,?,20µM,–
O=C1C=CC(=O)N1CCCCCCN1C(=O)C=CC1=O,-58,–,?,–,–,–
SMILES,PI5P4Ka inh,POLK inh,Pol eta inh,Pol iota inh,Pol beta inh,PI4K2A inh
CN1N=C(C(N)=O)CCC1=O,·,·,·,·,·,–
Cc1ccc(Nc2ncc3c(=O)[nH][nH]c(=O)c3n2)cc1,-61.0,–,–,–,·,–
COc1ccc(Br)cc1/C=C/C(=O)Nc1ccc2ccccc2c1,–,–,–,–,–,–
COc1ccc(S[C@]2(C(=O)N3CCOCC3)CC(=O)N(C(=O)c3ccccc3)[C@@H]2c2ccc(OC)cc2)cc1,·,·,·,·,·,–
CN1/C(=C/C=C(C#N)C#N)C=Cc2ccccc21,–,–,–,79µM,–,–
O=C(CCc1nc2sc3c(c2c(=O)[nH]1)CCCC3)N1CCN(c2ccccc2)CC1,?,?,79µM,45µM,·,–
CCOC(=O)c1ccc(NC(=O)c2cc3c(n(-c4ccc(C)cc4)c2=O)CC(C)(C)CC3=O)cc1,·,89µM,–,?,–,–
Cc1ccc2occ(CC(=O)N(Cc3ccc(Cl)cc3)Cc3ccco3)c2c1,·,–,–,–,–,–
O=C(Nc1ccccc1C(=O)O)/C(=C/c1ccc([N+](=O)[O-])cc1)NC(=O)c1ccc(Br)o1,–,–,39.8µM,–,28.2µM,–
CCCCOc1ccc(-c2nnn(CC(=O)NCc3ccco3)n2)cc1,·,–,–,?,–,–
Cc1ccc(C)c(-c2[nH]c3c(c2-c2c(-n4cccc4)n(C)c(=O)n(C)c2=O)c(=O)n(C)c(=O)n3C)c1,·,–,–,–,–,–
Cc1ccccc1/C=N/Nc1nc2ccccc2[nH]1,–,–,–,–,–,–
O=C(/C=C/c1ccccc1)Nc1cccc(S(=O)(=O)Nc2ccccc2F)c1,-61,–,–,–,–,–
O=C1CC(/C=C/c2ccccn2)=Nc2ccccc2N1,–,–,–,–,–,–
